Measured values published in PubChem BioAssay.
A number with no mark means an inactive call. The source made the active and inactive calls. Cut-off read from the data, not from the text of the source, unless noted: active = inhibition above about 36%; inactive = the rest.

What was measured:
[1] = system: transactivating tegument protein VP16 (Human herpesvirus 1); experiment: VP16 transactivation reporter inhibitors, counter-screen for SRC2 inhibitor project, cell-based, luminescence, single concentration (AID 652007); conditions: cell-based VP16 transactivation luciferase reporter, at 8.9 µM, active compounds read high
[2] = biological target: Nuclear receptor coactivator 2 (Homo sapiens) (UniProt Q15596); experiment: SRC2 coactivator transcriptional activity inhibitors, confirmation, cell-based, luminescence, HEK293, triplicate (AID 652008;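 active = mean inhibition above 46.5%, the solvent-only control mean plus 3 SD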;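 note: 0% = DMSO-treated cells and 100% = Gossypol at 36 µM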); conditions: HEK293 GAL4-SRC2 luciferase reporter, at 8.9 µM, active compounds read high
Sequence of Nuclear receptor coactivator 2 (Homo sapiens) (Q15596 whole entry, looked up, the tested form may be a part): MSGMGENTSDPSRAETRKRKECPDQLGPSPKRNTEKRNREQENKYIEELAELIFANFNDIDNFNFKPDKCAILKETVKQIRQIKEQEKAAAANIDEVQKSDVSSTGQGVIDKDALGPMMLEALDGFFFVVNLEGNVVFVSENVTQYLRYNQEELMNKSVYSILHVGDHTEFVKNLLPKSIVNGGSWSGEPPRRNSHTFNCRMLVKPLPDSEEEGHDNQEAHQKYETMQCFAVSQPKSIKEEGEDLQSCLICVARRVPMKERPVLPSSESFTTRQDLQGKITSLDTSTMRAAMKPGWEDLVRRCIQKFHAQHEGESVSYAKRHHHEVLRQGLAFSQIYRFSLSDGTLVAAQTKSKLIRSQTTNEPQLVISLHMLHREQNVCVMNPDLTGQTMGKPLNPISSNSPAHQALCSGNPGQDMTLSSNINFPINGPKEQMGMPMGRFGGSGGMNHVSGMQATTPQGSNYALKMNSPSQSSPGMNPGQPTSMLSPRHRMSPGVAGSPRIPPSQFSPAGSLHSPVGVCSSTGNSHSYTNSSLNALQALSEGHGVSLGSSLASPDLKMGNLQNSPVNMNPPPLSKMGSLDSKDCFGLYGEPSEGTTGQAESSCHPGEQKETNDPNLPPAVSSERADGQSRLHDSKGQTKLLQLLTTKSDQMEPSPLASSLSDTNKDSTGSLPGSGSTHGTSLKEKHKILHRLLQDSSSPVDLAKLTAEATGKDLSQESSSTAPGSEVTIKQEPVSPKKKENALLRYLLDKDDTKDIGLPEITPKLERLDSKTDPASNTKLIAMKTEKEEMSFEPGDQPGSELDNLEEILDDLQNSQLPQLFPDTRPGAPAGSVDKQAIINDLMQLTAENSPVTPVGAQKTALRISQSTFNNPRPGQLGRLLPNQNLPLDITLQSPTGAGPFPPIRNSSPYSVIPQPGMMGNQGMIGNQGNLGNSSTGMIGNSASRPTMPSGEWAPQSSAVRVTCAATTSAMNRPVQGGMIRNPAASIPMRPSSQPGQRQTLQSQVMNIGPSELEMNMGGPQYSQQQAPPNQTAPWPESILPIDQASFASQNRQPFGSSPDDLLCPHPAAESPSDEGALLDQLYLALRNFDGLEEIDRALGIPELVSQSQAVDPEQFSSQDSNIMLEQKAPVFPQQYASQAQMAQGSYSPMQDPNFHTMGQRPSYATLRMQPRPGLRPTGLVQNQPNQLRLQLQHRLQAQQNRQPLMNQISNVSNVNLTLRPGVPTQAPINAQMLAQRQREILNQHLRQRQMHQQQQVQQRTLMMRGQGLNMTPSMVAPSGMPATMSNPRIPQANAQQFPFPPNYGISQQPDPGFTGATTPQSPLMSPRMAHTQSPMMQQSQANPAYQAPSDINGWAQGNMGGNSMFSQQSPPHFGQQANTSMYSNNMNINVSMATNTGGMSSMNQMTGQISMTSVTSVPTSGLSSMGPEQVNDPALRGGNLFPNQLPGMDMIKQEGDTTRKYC

SMILES | inhibition [1] | inhibition [2]
O=C(N/N=C/c1coc2ccc(Cl)cc2c1=O)c1ccncc1 | -13.1% | 31.4%
COc1ccc(CNC(=O)COC(=O)/C=C/c2cccc(Br)c2)cc1OC | -0.64% | -19.4%
COc1ccc(O)c(C(=O)c2cnn(S(=O)(=O)c3ccc(C)cc3)c2)c1 | -7.7% | 7.12%
C=CCOc1ccccc1CN1CCC(Cc2ccccc2)CC1 | 8.57% | -13.5%
Cc1nnc(SCC2=C(C(=O)O)N3C(=O)C(NC(=O)Cn4nc(C)c(Cl)c4C)C3SC2)s1 (centres undefined) | -2.47% | -7.12%
Cc1ccc(S(=O)(=O)N2CCC(C(=O)Nc3ccc(S(=O)(=O)N4CCOCC4)cc3)CC2)cc1 | 8% | 30.2%
C=CC[C@]12CC=CC(=O)[C@@]1(O)O[C@H](c1ccc(OC)c(OC)c1)[C@H]2C | 22.7% | 32%
O=C(Nc1nnc(SCCN2CCOCC2)s1)C1CC(=O)N(c2ccccc2)C1 (centres undefined) | 1.56% | -15.8%
CN(Cc1ccccc1)S(=O)(=O)c1ccc(Cl)c(C(=O)NCCCN2CCOCC2)c1 | -5.53% | 5.69%
COc1ccc(Nc2nc(C)nc3c2oc2ccccc23)c(OC)c1 | 2.99% | 4.48%
O=C(NCCS(=O)(=O)N1CCN(c2ccc(F)cc2)CC1)c1ccc(Br)o1 | -22.6% | -4.89%
c1nnc2c3c4c(sc3ncn12)CCC4 | 4.85% | 26.2%
O=C(Nc1nnc(SCc2ccc(F)cc2)s1)c1cccnc1Cl | -9.69% | -19.9%
CCN(CC)Cc1nc2c(c(=O)[nH]1)C(CC)(CC)Cc1ccccc1-2 | -14.9% | 6.86%
Cn1cnnc1SCC(=O)NC1CCCC1 | -4.24% | -19.9%
COC(=O)c1ccc(CSc2nc3sc(C)c(C)c3c(=O)[nH]2)cc1 | -20.1% | -17.4%

SMILES | inhibition [1] | inhibition [2]
NNC(=O)COc1ccc(C(F)(F)F)cc1 | -3.76% | 4.91%
CCOc1ccc(N2CC(C(=O)Nc3ccc4c(c3)OCCO4)CC2=O)cc1 (centres undefined) | -5.36% | -6.17%
O=C(CCCN1C(=O)/C(=C/c2ccccc2Cl)SC1=S)NNC(=O)c1cccnc1 | 34.3% | 29.9%
CCN1CCN(C(c2ccc(C(F)(F)F)cc2)c2ccc3cccnc3c2O)CC1 (centres undefined) | -15.7% | 13.2%
Cc1cccc(NC(=O)Nc2ccc(Cl)c(Cl)c2)n1 | -83.6% | -16.7%
CCOc1ccc(-n2cc(C(=O)NCc3ccco3)c3cc(OC)c(OC)cc3c2=O)cc1 | 2.87% | -7.4%
CCn1nc(C)cc1-c1nnc(Sc2ncc([N+](=O)[O-])s2)n1C | 85.2% (active) | 93.9% (active)
O=C(COC(=O)CCN1C(=O)/C(=C\C=C\c2ccccc2)SC1=S)Nc1ccc(Br)cc1 | 38.2% (active) | 74.3% (active)
CC(C)c1cc(CNC(=O)c2ccc(OC3CCN(Cc4ccccn4)CC3)cc2)on1 | -9.72% | 11.8%
Cc1cccc(C)c1NC(=O)C[n+]1cc(-c2ccccc2)n2c1CCC2 | -22.3% | -2.7%
CCOc1ccc(NC(=S)NC(=O)/C=C/c2ccc(OC)cc2)c([N+](=O)[O-])c1 | -22.3% | -19.4%
CCSc1ccccc1C(=O)N1CCN(c2ccc([N+](=O)[O-])cc2)CC1 | 0.48% | 15.7%
COc1ccc(-c2nc(NC(=O)C3CC(=O)N(c4ccc5c(c4)OCCO5)C3)sc2C)cc1 (centres undefined) | -6.3% | 50.7% (active)
COc1ccc(CNn2c(-c3cccs3)nc3ccccc3c2=O)cc1OC | -9.43% | 33.2%
O=S(=O)(c1ccc(Cl)cc1)c1snnc1-c1ccccc1 | 31.6% | 76.7% (active)
COc1cccc(N2CCN(C(=O)c3ccc(CS(=O)c4ccc(Cl)cc4)o3)CC2)c1 (centres undefined) | 19.7% | 14.5%
